{"source": "PubChem BioAssay AID2013", "about": "(Sanford-Burnham Center for Chemical Genomics, 2009)", "note": "The whole screen tested about 290,000 compounds, of which about 370 (0.13%) were called active. Shown is part of a subset that was picked to be rich in actives. Potency and affinity values are given separately. Unmarked numbers belong to inactive results.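 How the source made its calls: active means spots per cell inhibited over 60%, with over 100 cells counted and total cytoplasm intensity under 500,000; inconclusive means wells with under 100 cells, flagged as likely toxic; inactive means the rest.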"}
{"target": "G-protein coupled receptor 55 (Homo sapiens) (UniProt Q9Y2T6)", "sequence (Q9Y2T6 whole entry, looked up)": "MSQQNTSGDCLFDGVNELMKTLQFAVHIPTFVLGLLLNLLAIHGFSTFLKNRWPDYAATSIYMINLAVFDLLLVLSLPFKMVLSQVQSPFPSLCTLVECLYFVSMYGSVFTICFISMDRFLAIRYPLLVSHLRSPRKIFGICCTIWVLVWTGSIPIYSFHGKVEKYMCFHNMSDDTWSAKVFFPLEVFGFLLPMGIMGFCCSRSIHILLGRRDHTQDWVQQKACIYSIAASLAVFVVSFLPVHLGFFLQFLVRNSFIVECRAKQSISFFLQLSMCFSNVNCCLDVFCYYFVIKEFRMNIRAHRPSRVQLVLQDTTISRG", "assay": "inhibition of LPI-stimulated GPR55 beta-arrestin translocation – imaging, U2OS, beta-arrestin-GFP, LPI agonist, primary screen (AID 2013);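 further: U2OS cells stably carrying GPR55 and arrestin-GFP stimulated by 5 µM LPI near EC80; imaged beta-arrestin-GFP aggregate spots per cell after agonist stimulation; plate controls were LPI-stimulated DMSO wells for no effect and DMSO wells without LPI for full effect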", "details": "LPI antagonism, at 10 µM, hits give high values"}
{"smiles": "O=c1[nH]c(=O)n(-c2ccccc2F)c(O)c1/C=C1\\C=Nc2ccccc21", "inhibition": "21.1%"}
{"smiles": "CCn1nc(-c2ccccc2)nc2c(=O)n(C)c(=O)nc1-2", "inhibition": "18.7%"}
{"smiles": "O=S(=O)(c1ccc(O)cc1)c1ccc(O)cc1", "inhibition": "11%"}
{"smiles": "O=S(=O)(NC1CCCC1)OCC(Cl)(Cl)Cl", "inhibition": "0.6%"}
{"smiles": "O=C1NC(=O)N(CCc2ccc(F)cc2)C(=O)/C1=C/c1ccco1", "inhibition": "95.4% (active)"}
{"smiles": "O=C1NC(=O)N(Cc2ccccc2)C(=O)/C1=C\\c1ccco1", "inhibition": "22.2%"}
{"smiles": "Cc1cccc(-n2c(O)c(/C=C3/C(c4ccccc4)=Nc4ccccc43)c(=O)[nH]c2=O)c1", "inhibition": "74.4% (active)"}
{"smiles": "Cc1cc(C)nc(-n2c(C)nc3cc(Cl)ccc3c2=O)c1", "inhibition": "14.5%"}
{"smiles": "Cc1cc(OCC(=O)N[C@@H](Cc2ccccc2)C(=O)O)c2c3c(c(=O)oc2c1)CCC3", "inhibition": "1.6%"}
{"smiles": "COC(=O)C1=Nc2ccccc2/C1=C\\c1c(O)n(-c2ccc(Br)cc2)c(=O)[nH]c1=O", "inhibition": "0.3%"}
{"smiles": "C/C(=N\\Nc1ccccc1)c1c(O)[nH]c(=O)[nH]c1=O", "inhibition": "-0.7%"}
{"smiles": "CCCc1nc2ccccc2c(=O)n1-c1ccc(OC)cc1", "inhibition": "12.2%"}
{"smiles": "O=C(O)c1cccc2c1NC(C(=O)O)C1CC(Sc3ccccc3[N+](=O)[O-])C(Cl)C21", "note": "(stereo not given)", "inhibition": "17.5%"}
{"smiles": "CCOC(=O)C(O)(c1ccc(N(CC)C(=O)COc2ccccc2)cc1)C(F)(F)F", "note": "(stereo not given)", "inhibition": "7.2%"}
{"smiles": "O=c1[nH]c(=O)n(-c2cccc(F)c2)c(O)c1/C=C1\\C=Nc2ccccc21", "inhibition": "8.8%"}
{"smiles": "C#C[C@@]1(O)CCC2C3CCC4=C/C(=N/OCC(=O)NC(C(=O)NC(CC(C)C)C(=O)O)C(C)C)CC[C@]4(C)C3CC[C@@]21C", "note": "(stereo not given in full)", "inhibition": "13.1%"}
{"smiles": "NNP(=O)(CC(=O)c1ccccc1)c1ccccc1", "note": "(stereo not given)", "inhibition": "-7%"}
{"smiles": "CN1CCN(c2nc(N(C)C)oc(=O)c2C#N)CC1", "inhibition": "2.9%"}
{"smiles": "Cc1ccccc1-n1c(O)c(/C=C2/C(c3ccccc3)=Nc3ccccc32)c(=O)[nH]c1=O", "inhibition": "83% (active)"}
{"smiles": "CCc1cc(=O)oc2cc(OCC(=O)N3C[C@H]4C[C@@H](C3)c3cccc(=O)n3C4)c(Cl)cc12", "inhibition": "-10.3%"}
{"smiles": "O=c1[nH]c(=O)n(-c2ccccc2)c(O)c1/C=C1/C(c2ccccc2)=Nc2ccccc21", "inhibition": "68.8% (active)"}
{"smiles": "Cc1cccc(-n2c(O)c(/C=C/C=Nc3ccccc3)c(=O)[nH]c2=O)c1", "inhibition": "0.7%"}
{"smiles": "CCOC(=O)c1cc(C(O)(C(=O)OC)C(F)(F)F)c(/N=C/N(C)C)o1", "note": "(stereo not given)", "inhibition": "14.3%"}
{"smiles": "Cc1ccc2c(c1Cl)NC(C(=O)O)C1CC(Sc3ccccc3[N+](=O)[O-])C(Cl)C21", "note": "(stereo not given)", "inhibition": "70.4% (active)"}
{"smiles": "O=C1NC(=O)N(CCc2ccc(F)cc2)C(=O)/C1=C/c1cccs1", "inhibition": "84.1%"}
{"smiles": "COC(=O)C1=Nc2ccccc2/C1=C\\c1c(O)n(-c2ccc(OC)cc2)c(=O)[nH]c1=O", "inhibition": "-7.2%"}
{"smiles": "CC12CCC3C(CC=C4CC(O)CCC43C)C1C/C(=C\\c1ccccc1F)C2=O", "note": "(stereo not given)", "inhibition": "1.4%"}
{"smiles": "C=CCOc1ccc(CC2C(=O)N(C)C(=O)N(C)C2=O)cc1", "inhibition": "11.7%"}
{"smiles": "CC1=Nc2ccccc2/C1=C/c1c(O)n(C)c(=O)[nH]c1=O", "inhibition": "1.1%"}
{"smiles": "Oc1ccc(C(=C(Cl)Cl)c2ccc(O)cc2)cc1", "inhibition": "94.8% (active)"}
{"smiles": "CN(Cc1ccccc1)C(=O)CN1CCCC1=O", "inhibition": "-7.6%"}
{"smiles": "Cc1nc2c(=O)n(C)c(=O)nc-2n(C)n1", "inhibition": "23.5%"}
{"smiles": "COc1ccccc1-n1c(-c2ccccc2)nc2ccccc2c1=O", "inhibition": "-1.7%"}
{"smiles": "Cn1ncnc2c(=O)n(C)c(=O)nc1-2", "inhibition": "79.3% (active)"}
{"smiles": "CC(=O)c1ccc2c(c1)C1C(Cl)C(Sc3ccccc3[N+](=O)[O-])CC1C(C(=O)O)N2", "note": "(stereo not given)", "inhibition": "21.4%"}
